Rows were chosen to be rich in hits. Some 10% of all compounds tested hit in one or more screens of this group.
ALDH1A1 block: ALDH1A1 (human) enzyme inhibition | P00352 | Purified ALDH1A1, NADH fluorescence, propionaldehyde substrate | Potency, µM (doses to about 75.3 µM), most hits filed as inhibitors | 220,000 compounds, 7.3% hits | AID 1030
Target sequence (P00352 whole entry, looked up): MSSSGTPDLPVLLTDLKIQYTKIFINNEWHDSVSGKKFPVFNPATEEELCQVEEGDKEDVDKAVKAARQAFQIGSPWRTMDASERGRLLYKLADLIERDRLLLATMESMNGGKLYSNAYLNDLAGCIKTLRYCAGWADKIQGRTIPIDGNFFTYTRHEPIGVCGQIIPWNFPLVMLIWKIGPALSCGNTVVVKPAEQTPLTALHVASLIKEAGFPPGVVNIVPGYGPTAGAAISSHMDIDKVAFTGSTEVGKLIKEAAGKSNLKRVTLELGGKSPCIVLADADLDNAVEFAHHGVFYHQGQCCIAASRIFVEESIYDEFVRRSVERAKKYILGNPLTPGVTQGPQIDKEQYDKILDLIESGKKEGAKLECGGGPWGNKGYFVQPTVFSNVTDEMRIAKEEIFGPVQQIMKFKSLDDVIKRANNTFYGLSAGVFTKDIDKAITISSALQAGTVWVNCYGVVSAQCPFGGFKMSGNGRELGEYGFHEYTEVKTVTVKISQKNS
IMPase cell inh: IMPase inhibition in cells; inhibition (IP1 accumulation), % at 46.1 µM; CHO-M1 cells, IP1 accumulation, HTRF TR-FRET ratio; 120,000 tested, under 10 active; active = well fitted curve in the direction sought with a large enough effect in the signal ratio, not every such curve was filed as active; inconclusive = small, poorly fitted or top-dose-only effect, or a change in a side signal; inactive = no such curve, though single readings can be large or run the other way; the % refers to the signal ratio;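 note: cells stimulated with carbachol in lithium chloride buffer; higher means more IMPase inhibition seen as more IP1 and lower FRET ratio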
Target sequence (P97697 whole entry, looked up): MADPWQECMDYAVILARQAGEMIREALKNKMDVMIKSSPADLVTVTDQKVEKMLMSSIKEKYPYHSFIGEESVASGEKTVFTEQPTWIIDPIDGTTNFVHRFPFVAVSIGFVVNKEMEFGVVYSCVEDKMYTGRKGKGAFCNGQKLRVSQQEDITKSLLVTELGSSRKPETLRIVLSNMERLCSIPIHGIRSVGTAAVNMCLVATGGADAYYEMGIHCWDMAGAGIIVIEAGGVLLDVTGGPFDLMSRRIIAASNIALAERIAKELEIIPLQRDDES
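In this qHTS, compounds (final up to 46 uM) act on CHO-M1 cells that are then activated through the M1 receptor with carbachol, in pH 7.4 buffer containing 50 mM LiCl, for 30 min. IP1 accumulation is quantified by the IP-One immunoassay.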
LMNA splice mod: changes lamin A minigene splicing in HeLa cells; HeLa LMNA splicing GFP/RFP minigene ratio, 48 h; Potency, µM (doses to about 46.1 µM), most hits filed as inhibitors; 200,000 compounds, 0.01% hits; AID 1487; active = well fitted inhibition curve with a large enough effect in the signal ratio, with a control signal flat, not every such curve was filed as active; inconclusive = small, poorly fitted or top-dose-only effect, or effect the other way, or a change in a side signal; the % refers to the signal ratio
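Read-out is the ratio of GFP to DsRed2 object intensity, acquired by 488 nm laser-scanning cytometry on HeLa lamin A-EGFP minigene reporter cells. Compound incubation 48 hrs at 37 °C in Opti-MEM with 2% FBS; DMSO 0.5% final.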
HPGD inh: inhibitors of human 15-hydroxyprostaglandin dehydrogenase (HPGD); AID 894; purified HPGD, NADH fluorescence kinetic, PGE2 substrate; 150,000 compounds, 4.3% hits; Potency, µM, actives largely listed as inhibitors; P15428
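NADH formation kinetics: reaction with 30 uM PGE2 and 1 mM NAD+ (final), 20 nM enzyme, Tris-HCl pH 8 with Tween 20, after 15 min compound preincubation at room temperature. Fluorescence change, last versus first of five reads.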
Luc counter: blocks Kinase-Glo luciferase, a counter-screen artifact | Q27757 | Kinase-Glo luciferase, ATP luminescence, 8 min | Potency, µM (titrated, usually from 38.3 µM), actives largely listed as inhibitors | 200,000 compounds, 0.28% hits; active = well fitted inhibition curve with a large enough effect; inconclusive = small, poorly fitted or top-dose-only effect; note: nearly all actives have a fitted effect of over 60% in size
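Inhibition of Kinase-Glo luciferase light generation was assessed at 10 uM ATP in pH 7.2 imidazole buffer, with luminescence measured after eight minutes at ambient temperature.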
PNC assembly inh: inhibitors of perinucleolar compartment assembly | 140,000 compounds, 3.1% hits | activity change (PNC), negative = inhibition, % at 10 µM | PC3M PTB-GFP, PNC prevalence imaging, 16 h; stronger effect = lower value;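 active = readout at or below -70, meaning at least 70% loss of cells showing the perinucleolar compartment, a nuclear body marking cancer cells; inconclusive = readout between -30 and a set limit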
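PC3M cells stably expressing PTB-GFP, 750–1000 cells/well, treated 16 h at 37 °C with compound (23 nl of library stock), in duplicate. After paraformaldehyde fixation and Hoechst stain, imaged at 20x; PNC prevalence scored by image analysis.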
A number is an active result; n = inactive; u = inconclusive; x = no result given; [ ] = another dose, or the depositor's remark. Unless noted, calls come from the whole dose curve; as a rule, active = well fitted inhibition curve with a large enough effect (not every such curve was filed as active); inconclusive = small, poorly fitted or top-dose-only effect, or another doubt; inactive = no such curve, though single readings can be large or run the other way.

SMILES	ALDH1A1 block	IMPase cell inh	LMNA splice mod	HPGD inh	Luc counter	PNC assembly inh
CN1CC(=O)N(CC(=O)Nc2ccc(OC(F)(F)F)cc2)c2ccccc2C1=O	x	x	n	x	x	x
N[C@H](C(=O)O)[C@@H](O)c1cnc[nH]1	n[13.5 µM]	x	x	n	n[7.66 µM]	x
CC(=O)Nc1ccc(S(=O)(=O)Oc2ccc3c(c2)C(C)=CC(C)(C)N3)cc1	n	x	u	n	n	-108.5
CCCCc1nc2c(c3c1C[C@H](C)OC3)CN(S(=O)(=O)c1ccccc1C(=O)OC)CC2	n[13.5 µM]	x	n[9.22 µM]	n	n[7.66 µM]	x
O=C(CSc1nc2ccccc2s1)N1CCOCC1	u	n	n	n	n	n
O=C(NNc1ccc(O)cc1)c1ccc(Br)cc1	7.1µM	x	x	x	n	x
COc1ccc(-c2c(C)nn(-c3ccccc3)c2N)cc1OC	n	n	n	n	n	u
CCOC(=O)c1noc2nc(C)n(Cc3cccc(C#N)c3)c(=O)c12	x	x	n	x	x	x
CCCOc1ccc(OCCSc2ncccn2)cc1	n	n	n	14µM	n	u
Nc1nnc(Cc2ccccc2)s1	11.2µM	n	n	n	n	n
Cc1no[n+]([O-])c1COc1ccc(/C=C(\C#N)C(N)=O)cc1	10µM	x	n	n	n	n
Cc1ccc(NNC(=O)c2ccno2)cc1Cl	14µM	x	u	x	x	x
Fc1ccc(C(c2ccc(F)cc2)N2CCN(C/C=C\c3ccccc3)CC2)cc1	n	n	n	n	n	x
O=C1[C@H]2[C@H]3[C@H](O)[C@H](O)C/C(=N/OCc4ccccc4)[C@@H]3CC[C@@H]2C(=O)N1C1CCCCC1	n[13.5 µM]	x	x	x	x	x
CCCCCn1cnc2sc(CC)cc2c1=O	n	x	u	n	n	n
COc1ccc(CC(=O)NNC(=S)Nc2ccccc2)cc1Cl	u	x	x	x	n	x
Oc1c(C(Nc2cccc(C(F)(F)F)c2)c2cccnc2)ccc2cccnc12 (stereo not given)	20µM	x	n	n	n	n
Cc1cccnc1NC(=S)NC(=O)/C=C/c1ccco1	u	n	n	n	n	n
O=C(c1ccco1)N1CCN(c2ncnc3c2nnn3Cc2ccccc2Cl)CC1	u	n	u	35µM	n	n
O=C(CCl)Nc1cccc(S(=O)(=O)N2CCCCCC2)c1	0.708µM	n	u	x	x	n
CC(C)N(Cc1nc(-c2ccccc2)no1)C(=O)c1ccc(Br)o1	10µM	n	n	n	n	n
CC1=C(C(=O)Nc2ccc(C)cc2C)C(c2ccc(O)cc2)n2nc(SCC(=O)c3ccc(C)cc3)nc2N1 (stereo not given)	x	x	n	x	x	x
CCOc1ccc(C(=O)CSc2nnc(C3CC3)n2C)cc1	7.9µM	n[0.0738 µM]	n	n	n	n
O=C(Nc1ccccc1Cc1ccccc1)c1ccccc1NS(=O)(=O)c1ccc(Cl)s1	n	x	u	n	n	n
O=C(O)CCCc1nc2ccccc2s1	n	n	n	n	n	n
SMILES	ALDH1A1 block	IMPase cell inh	LMNA splice mod	HPGD inh	Luc counter	PNC assembly inh
CCn1c(=O)c([N+](=O)[O-])c(Cl)c2ccccc21	u	x	u	x	n	x
O=C(c1ccccc1F)N1c2nc(-c3ccco3)nn2C2(CCCCC2)[C@@H]2CCCC[C@@H]21	x	x	n	x	x	x
CC(C)c1nnc(NC(=O)C2CCN(c3cnccn3)CC2)s1	32µM	n	n	n	n	n
O=C(CNC(=O)c1ccco1)OC(C(=O)c1ccccc1)c1ccccc1 (stereo not given)	n	n	n	n	n	n
Cc1ccc(/C=C(/C#N)C(=O)NC(C)c2ccccc2)o1 (stereo not given)	14µM	x	n	n	n	n
CCOc1ccccc1C(=O)Nc1c(NC)c2ccccc2oc1=O	x	n	x	x	x	x
Cc1oc2ncn(CC(C)C)c(=O)c2c1C(=O)NCCCN(Cc1ccccc1)C(C)C	x	x	n	x	x	x
CC1CCCC(C)N1C(=O)c1cc(F)c(F)cc1Cl (stereo not given)	n	n	n	n	n	n
N#C[C@@H]1[C@@H]2C(=O)N(c3ccc4c(c3)OCCO4)C(=O)[C@@H]2C2c3ccccc3C=CN21 (stereo not given in full)	u	n	n	u	n	-100
Cc1nc2ccc(S(=O)(=O)NCC(=O)N3CCc4ccccc4C3)cc2s1	n	n	n	n	n	-97
Cn1cccc1C(=O)OCC(=O)c1cc2ccccc2o1	u	n	n	28.2µM	n	n
COc1ccc(CC(=O)NC2CC(=O)N(c3cccc(F)c3)C2)cc1 (stereo not given)	x	x	n	x	x	x
O=C(N/N=C(\c1ccccc1)c1cccnc1)C(O)(c1ccccc1)c1ccccc1	u	n	n	n	n	-92
CC1(C)CC(c2nc(-c3ccc([N+](=O)[O-])cc3)cs2)CCO1 (stereo not given)	15.8µM	x	n	x	n	x
COCCNC(=O)CN(c1ccc(OC)c(OC)c1)S(=O)(=O)c1ccc(C)cc1	n	n	n	n	n	-106
COc1cccc(CN2CCNC(=O)C2CC(=O)O)c1OC (stereo not given)	u	n	n	n	n	u
C/C(CCC(=O)OC[C@@H]1O[C@H](C#Cc2ccccc2)C=C[C@@H]1Oc1ccc(C)cc1)=N/OC[C@@H](O)[C@H]1O[C@H]2OC(C)(C)O[C@H]2[C@@H]1O	n[13.5 µM]	x	x	x	x	x
CCOC(=O)CSC1=C(C#N)C(c2ccc(F)cc2)C(C(C)=O)=C(C)N1 (stereo not given)	22µM	n	n	n	n	n
CCOC(=O)c1cnc(SCc2nc(N)nc(Nc3ccc(F)cc3)n2)nc1N	n	n	u	n	n	u
CC(=O)N1C2(C=CC1(C)C(=O)NCc1ccccn1)CCCCC2 (stereo not given)	u	x	x	n	n	x
CC1=NN(c2ccc(S(=O)(=O)O)cc2)C(=O)/C1=C\c1ccc(Cl)cc1	u	x	x	u	n[7.66 µM]	x
CCCCc1ccc(-c2csc(/C(C#N)=C\c3ccco3)n2)cc1	n	x	n	n	n	-111
CCn1c(=O)c([N+](=O)[O-])c(NCCN(C)C)c2ccccc21	11µM	x	x	x	n	x
COc1ccc(C(=O)NCc2nnc(SCC(=O)N3CCc4ccccc43)o2)cc1OC	n	n	n	n	n	n
COC(=O)c1ccc(OS(=O)(=O)c2ccc(NC(C)=O)cc2)cc1	u	x	u	n	n	n
SMILES	ALDH1A1 block	IMPase cell inh	LMNA splice mod	HPGD inh	Luc counter	PNC assembly inh
CCOC(=O)c1[nH]c(C)c(CCC(=O)Nc2ccc(C)cc2Cl)c1C	x	x	n	x	x	x
CCC(=O)C1=C(c2ccc(F)cc2)N(C(=O)CC)n2c(nnc2C2CCCCC2)S1	x	x	n	x	x	x
O=C(c1ccco1)N1CCN(C(c2ccc(Cl)cc2)c2nnnn2Cc2ccccc2)CC1 (stereo not given)	u	n	n	n	n	n
CNCC[C@H](Oc1ccccc1C)c1ccccc1	x	n	x	x	x	x
CCCc1nc(S(=O)(=O)Cc2ccc(Cl)cc2Cl)n[nH]1	n	n	n	x	x	-116
O=C(CN(c1cc(C(F)(F)F)ccc1Cl)S(=O)(=O)c1ccccc1)NCCc1ccccc1	x	n	x	x	x	x

Source: PubChem BioAssay
